Our source for the outcome and AC50 values is PubChem BioAssay (EPA / NIEHS).

The AC50 is the midpoint of the concentration-response curve, whichever way the signal moves.

Active and inactive are the calls of the source. How the source made its calls: active means hit-call score of the fitted dose curve at least 0.9, where 1 is the maximum; inactive means score below 0.9.

What all share (settings): mRNA level, 48 h; actives raise or lower the signal
Read-out in assay [1]: MicroRNA 122 (MIR122), gene 406906
Put plainly: LTEA_HepaRG_MIR122: Life Technologies and Expression Analysis (LTEA) Assay for MicroRNA 122 (MIR122) using HepaRG (AID 2283516). Further: the transcript read is the microRNA miR-122. The gist of the method: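 Expression measured by microfluidic qRT-PCR with three housekeeping genes for normalisation, after 48 h treatment of HepaRG cultures. Eight concentrations (top 100 uM, half-log steps, 0.5% DMSO vehicle) in duplicate; gain or loss fitted relative to vehicle.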

Read-out in assay [2]: matrix metalloproteinase-10 (MMP10), MMP10 (gene 4319)
Put plainly: LTEA_HepaRG_MMP10: Life Technologies and Expression Analysis (LTEA) Assay for matrix metalloproteinase-10 (MMP10) using HepaRG (AID 2283517). The gist of the method: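 Expression measured by TaqMan qRT-PCR with ACTB/GAPDH/POLR2A normalisation after 48 h chemical exposure of HepaRG cells. Eight half-log concentrations, top 100 uM, 0.5% DMSO vehicle, duplicates; gain or loss fitted against vehicle.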

Read-out in the next assay: MYC, MYC (gene 4609)
Put plainly: LTEA_HepaRG_MYC: Life Technologies and Expression Analysis (LTEA) Assay for MYC using HepaRG (AID 2283518). The gist of the method:
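Differentiated human HepaRG cells, plated 48 h then switched to serum-free induction medium, were exposed in duplicate for 48 h to 8-point half-log series up to 100 uM in 0.5% DMSO. MYC mRNA measured by qRT-PCR, normalized to ACTB/GAPDH/POLR2A.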

Read-out in assay [3]: matrix metalloproteinase-3 (MMP3), MMP3 (gene 4314)
Put plainly: LTEA_HepaRG_MMP3: Life Technologies and Expression Analysis (LTEA) Assay for matrix metalloproteinase-3 (MMP3) using HepaRG (AID 2283519). The gist of the method:
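Fluidigm-based TaqMan qRT-PCR, normalized to ACTB, GAPDH and POLR2A and fitted bidirectionally versus 0.5% DMSO, measured transcript levels. Treatment: duplicate 48 h exposures of HepaRG cells, ~100,000/well, to eight half-log concentrations topping at 100 uM.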

Read-out in assay [4]: Paternally Expressed 10 (PEG10), PEG10 (gene 23089)
Put plainly: LTEA_HepaRG_PEG10: Life Technologies and Expression Analysis (LTEA) Assay for Paternally Expressed 10 (PEG10) using HepaRG (AID 2283520).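 On AC50: PEG10 transcript by qRT-PCR normalised to ACTB GAPDH and POLR2A.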 The gist of the method:
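PEG10 transcript measured by Fluidigm qRT-PCR, normalized to three housekeeping genes, in HepaRG cells treated 48 h (highest 100 uM, half-log steps, 0.5% DMSO vehicle). Cells plated 48 h before switching to serum-free induction medium.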

Read-out in assay [5]: Nuclear factor NF-kappa-B p105 subunit (Homo sapiens) (UniProt P19838)
Put plainly: LTEA_HepaRG_NFKB1: Life Technologies and Expression Analysis (LTEA) Assay for Nuclear Factor Kappa B Subunit 1 (NFKB1) using HepaRG (AID 2283521).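 Further: TaqMan qRT-PCR transcript normalised to ACTB GAPDH and POLR2A housekeeping genes.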 The procedure, abridged:
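Human HepaRG cells receive eight half-log concentrations, highest 100 uM, for 48 h. NFKB1 expression is then quantified by qRT-PCR and analysed for up- or down-regulation relative to 0.5% DMSO vehicle.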

Read-out in assay [6]: Phosphatase and tensin (PTEN), PTEN (gene 5728)
Put plainly: LTEA_HepaRG_PTEN: Life Technologies and Expression Analysis (LTEA) Assay for Phosphatase and tensin (PTEN) using HepaRG (AID 2283523). The gist of the method: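 Read-out: TaqMan qRT-PCR of PTEN transcript, normalized to three housekeeping genes, fitted in both directions against 0.5% DMSO. Differentiated human HepaRG cultures received chemicals for 48 h, eight-point half-log series topping at 100 uM.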

Read-out in assay [7]: solute carrier (SLC22A1), SLC22A1 (gene 6580)
Put plainly: LTEA_HepaRG_SLC22A1: Life Technologies and Expression Analysis (LTEA) Assay for solute carrier (SLC22A1) using HepaRG (AID 2283524). The procedure, abridged: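 Transcript level of SLC22A1 quantified by qRT-PCR (normalized to three housekeeping genes) after 48 h chemical exposure of HepaRG cells, eight concentrations up to 100 µM, half-log steps, 0.5% DMSO vehicle. Gain or loss relative to DMSO fitted bidirectionally.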

Read-out in assay [8]: Pyruvate Dehydrogenase Kinase 4 (PDK4), PDK4 (gene 5166)
Put plainly: LTEA_HepaRG_PDK4: Life Technologies and Expression Analysis (LTEA) Assay for Pyruvate Dehydrogenase Kinase 4 (PDK4) using HepaRG (AID 2283525). The gist of the method: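 Readout is qRT-PCR of PDK4 transcript, normalized to three housekeeping genes, with bidirectional fitting against 0.5% DMSO vehicle. Differentiated HepaRG cells were treated 48 h in serum-free induction medium, duplicate wells, eight-point half-log series topping at 100 uM.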

Read-out in assay [9]: Protein phosphatase 2A (PPP2R4), PTPA (gene 5524)
Put plainly: LTEA_HepaRG_PPP2R4: Life Technologies and Expression Analysis (LTEA) Assay for Protein phosphatase 2A (PPP2R4) using HepaRG (AID 2283522). The procedure, abridged: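 Expression was quantified by Fluidigm qRT-PCR normalised to three housekeeping genes after 48 h treatment. Human HepaRG cells received an 8-point series from 100 µM downward by half-logs, in duplicate with 0.5% DMSO vehicle and 1 mM phenobarbital as induction control.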

Sequence of Nuclear factor NF-kappa-B p105 subunit (Homo sapiens) (P19838 whole entry, looked up): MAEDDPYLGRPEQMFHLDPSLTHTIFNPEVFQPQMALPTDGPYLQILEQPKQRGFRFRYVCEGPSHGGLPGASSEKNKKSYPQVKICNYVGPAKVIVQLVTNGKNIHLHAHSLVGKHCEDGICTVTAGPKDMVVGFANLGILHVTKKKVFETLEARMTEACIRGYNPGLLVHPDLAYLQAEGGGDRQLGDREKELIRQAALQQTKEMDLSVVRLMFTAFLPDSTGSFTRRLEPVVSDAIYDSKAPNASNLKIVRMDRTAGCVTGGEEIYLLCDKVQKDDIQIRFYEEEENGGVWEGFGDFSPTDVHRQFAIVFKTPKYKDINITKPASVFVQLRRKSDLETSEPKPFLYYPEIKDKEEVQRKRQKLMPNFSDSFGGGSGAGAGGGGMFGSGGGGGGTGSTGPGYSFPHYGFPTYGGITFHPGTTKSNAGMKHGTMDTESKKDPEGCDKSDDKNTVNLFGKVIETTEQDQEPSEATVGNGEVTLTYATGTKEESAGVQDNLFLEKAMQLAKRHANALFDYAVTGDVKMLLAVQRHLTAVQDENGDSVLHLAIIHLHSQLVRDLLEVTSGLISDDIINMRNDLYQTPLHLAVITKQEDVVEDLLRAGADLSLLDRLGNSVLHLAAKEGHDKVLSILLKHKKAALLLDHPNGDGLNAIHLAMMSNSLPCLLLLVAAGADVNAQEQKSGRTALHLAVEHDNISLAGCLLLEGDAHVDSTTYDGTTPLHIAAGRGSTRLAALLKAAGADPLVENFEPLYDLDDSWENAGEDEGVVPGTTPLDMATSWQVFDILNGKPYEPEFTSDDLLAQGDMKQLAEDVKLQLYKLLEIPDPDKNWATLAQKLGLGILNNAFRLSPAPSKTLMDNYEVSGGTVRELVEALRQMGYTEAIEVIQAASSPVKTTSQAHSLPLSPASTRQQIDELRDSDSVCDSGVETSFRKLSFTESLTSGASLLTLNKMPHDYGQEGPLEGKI

With `OC(CCl)CCl`, the outcome was “inactive” in assay [1]; “inactive” in assay [2]; “inactive” with MYC, MYC (gene 4609); “inactive” in assay [3]; “inactive” in assay [4]; “inactive” in [5]. The outcome in assay [6], in assay [7] and in assay [8] was inactive.

Take `O=C(O)[C@H](O)[C@@H](O)C(=O)O`: the outcome in assay [1] was “inactive”; in assay [2] it was “inactive”; with MYC, MYC (gene 4609), “inactive”; in assay [3], “inactive”; in assay [4] it was “inactive”; in [5], “inactive”. In addition, the result in assay [6], in assay [7] and in assay [8] was inactive.

For `CC(=O)c1ccccc1`, the outcome in assay [1] was “inactive”; in [2], “inactive”; with MYC, MYC (gene 4609) it was “inactive”; in assay [3] it was “inactive”; in [4], “inactive”; in [5] it was “inactive”. Further, the compound was classed as inactive in assay [6], in [7] and in assay [8].

As for `OC[C@H]1O[C@@](CO)(O[C@H]2O[C@H](CO)[C@@H](O)[C@H](O)[C@H]2O)[C@@H](O)[C@@H]1O`, the outcome in [1] was “inactive”; in [2], “inactive”; with MYC, MYC (gene 4609) it was “inactive”; in [3] it was “inactive”; in assay [4], “inactive”; in assay [5] it was “inactive”. In addition, the compound was classed as inactive in assay [6], in [7] and in assay [8].

Consider `NC(=O)N(O)[C@@H]1COc2cc(OCc3ccccc3)ccc21`, for which the outcome was “inactive” in assay [1]; “inactive” in assay [2]; “inactive” with MYC, MYC (gene 4609); “inactive” in [3]; “inactive” in assay [4]; “inactive” in [5]. Moreover, the outcome in assay [9], in [6], in assay [7] and in assay [8] was inactive.

Consider `O=C(O)c1cccc(C[C@@H]2COc3ccc(OCc4nc5cc(F)ccc5s4)cc3[C@@H]2O)c1`, for which the outcome was “inactive” in assay [1]; “inactive” in [2]; “inactive” with MYC, MYC (gene 4609); “inactive” in [3]; “inactive” in assay [5]; “inactive” in [6]. Besides, the result in assay [8] was inactive. The AC50 in assay [4] was 50 µM (active); in assay [7], 93.4 µM (active).

In the case of `Cc1ccc(S(=O)(=O)NC(=O)NN2CCCCCC2)cc1`, the outcome in assay [1] was “inactive”; in [2] it was “inactive”; with MYC, MYC (gene 4609), “inactive”; in [3], “inactive”; in [4] it was “inactive”; in assay [5], “inactive”. In addition, the compound was called inactive in [6], in [7] and in [8].

Regarding `NC(=O)N1c2ccccc2C=Cc2ccccc21`, the outcome in assay [1] was “inactive”; in assay [2] it was “inactive”; in the assay with MYC, MYC (gene 4609), “inactive”; in assay [3] it was “inactive”; in assay [4], “inactive”; in assay [5] it was “inactive”. Further, the compound was called inactive in assay [6], in assay [7] and in assay [8].

Regarding `CC[C@H](C)C(=O)O[C@H]1C[C@H](O)C=C2C=C[C@H](C)[C@H](CC[C@@H](O)C[C@@H](O)CC(=O)O)[C@H]21`, the outcome in assay [1] was “inactive”; in assay [2] it was “inactive”; in the assay with MYC, MYC (gene 4609), “inactive”; in assay [3] it was “inactive”; in assay [4], “inactive”; in assay [5], “inactive”. Moreover, the outcome in assay [6], in assay [7] and in assay [8] was inactive.

In the case of `NNC(=O)c1ccncc1`, the outcome in assay [1] is “inactive”; in [2] it was “inactive”; in the assay with MYC, MYC (gene 4609), “inactive”; in assay [3], “inactive”; in assay [4] it was “inactive”; in assay [5], “inactive”. Also, the compound was called inactive in assay [9], in assay [6], in [7] and in assay [8].

Take `CCCCN1C(=O)[C@@H]([C@H](O)C2CCCCC2)NC(=O)C12CCN(Cc1ccc(Oc3ccc(C(=O)O)cc3)cc1)CC2`: the AC50 in [1] is 3.52 µM (active); in assay [2] it was 11.9 µM (active); with MYC, MYC (gene 4609), 7.67 µM (active); in assay [3] it was 0.267 µM (active); in [4] it was 1.01 µM (active); in assay [6] it was 2.98 µM (active). Besides, the figures for the AC50 in assay [7] and in [8] were 1.72 µM (active) and 2.61 µM (active), respectively. Moreover, the call in assay [5] was inactive.

Take `O=C(O)c1ccc2c(c1)nc(C(=O)NC1CCN(C3CC3)CC1)n2Cc1cc(-c2ccc(Cl)s2)on1`: the outcome was “inactive” in assay [1]; “inactive” in assay [2]; “inactive” with MYC, MYC (gene 4609); “inactive” in assay [3]; “inactive” in [4]; “inactive” in assay [5]. Further, the result in [9], in [6], in [7] and in [8] was inactive.

`O=C(NO)C1(NS(=O)(=O)c2ccc(Oc3ccc(F)cc3)cc2)CCOCC1`: the call in assay [1], in assay [2], in [3], in assay [5], in assay [9] and in [6] was inactive. In addition, the AC50 with MYC, MYC (gene 4609) is 78.5 µM (active); in assay [4] it was 68.4 µM (active); in assay [7], 80.7 µM (active); in assay [8], 80 µM (active).

Regarding `OCc1ccccc1`, the outcome in assay [1] was “inactive”; in assay [2], “inactive”; with MYC, MYC (gene 4609), “inactive”; in [3], “inactive”; in [4], “inactive”; in assay [5], “inactive”. Moreover, the compound was classed as inactive in assay [9], in assay [6], in [7] and in [8].

In the case of `CCCCCCCCCC`, the outcome in [1] is “inactive”; in assay [2], “inactive”; in the assay with MYC, MYC (gene 4609), “inactive”; in assay [3] it was “inactive”; in assay [4], “inactive”; in assay [5], “inactive”. Further, the call in assay [6], in [7] and in assay [8] was inactive.

Regarding `CCCCCCOC(=O)CC(CC(=O)OCCCCCC)(OC(=O)CCC)C(=O)OCCCCCC`, the outcome in assay [1] is “inactive”; in assay [2], “inactive”; in the assay with MYC, MYC (gene 4609) it was “inactive”; in assay [3] it was “inactive”; in [4], “inactive”; in [5], “inactive”. In addition, the outcome in assay [9], in assay [6], in [7] and in assay [8] was inactive.

In the case of `CCCCC(CC)C(=O)OCCOCCOCCOC(=O)C(CC)CCCC` (stereo not given), the outcome in assay [1] is “inactive”; in assay [2] it was “inactive”; with MYC, MYC (gene 4609), “inactive”; in assay [3], “inactive”; in assay [4], “inactive”; in assay [5], “inactive”. The result in [9], in assay [6], in [7] and in assay [8] was inactive.
